Consider seven compounds from PubChem BioAssay (EPA / NIEHS).

Test [1] in a line: TAMU_PeakParms_SingleDonor1434_QT: Texas A&M University (TAMU) 1.5-hr Human Induced Pluripotent Stem Cell (iPSC)-derived Cardiomyocytes Calcium (Ca+2) Flux Assay for Cardiotoxicity: QT (decay-rise ratio) (AID 2284235; active = hit-call score of the fitted dose curve at least 0.9, where 1 is the maximum). The method in brief:
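Decay/rise ratio of calcium-flux fluorescence scored after 90 min exposure (37C) of donor 1434 iPSC cardiomyocytes to 0.2–100 uM (0.5% DMSO). Beat-cessation and severe-notch points removed; POD is EC05, a 5% rise over DMSO.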

Test [2] is described as follows: CCTE_Mundy_HCI_Cortical_NOG_BPCount: CCTE's Neurite Outgrowth Assay in rat cortical cells for Branch Point Count, Mundy Lab (AID 2284237).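 For AC50: branch points counted about two days after chemical exposure.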 The method in brief: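 Measured 50.33 h after dosing, this morphology endpoint uses rat primary cortical cultures labelled for betaIII-tubulin. Branch points are quantified by high-content imaging, with DMSO as negative control and baseline.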

Test [3] is described as follows: CCTE_Mundy_HCI_hNP1_Casp3_7: CCTE's Caspase-Glo 3/7 Assay in human neuroprogenitor cells for Apoptosis, Mundy Lab (AID 2284240). The method, boiled down: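 Luminescent caspase-3/7 readout, 26.5 h post-dose, in human neural progenitor cells from WA09 embryonic stem cells. Cells grew 40–44 h at 37 °C, 5% CO2 before chemical addition. Activity analysed as signal increase over DMSO baseline.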

The nature of test [4]: CCTE_Mundy_HCI_hNP1_CellTiter: CCTE's Cell Titer-Glo 2 Assay in human neuroprogenitor cells for Viability, Mundy Lab (AID 2284241; active = hit-call score of the fitted dose curve at least 0.9, where 1 is the maximum). The method, boiled down: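 Viability read as luminescent ATP content (CellTiter-Glo, 30 min room temperature) twenty-four hours after dosing, relative to DMSO. Cells: WA09-derived hNP1 neuroprogenitors on poly-L-ornithine/laminin, plated 40 to 44 hours before chemical.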
For orientation: Cellular ATP, detected with luciferase, serves as a proxy for viable cell number.

Test [5] can be described thus: CCTE_Mundy_HCI_Cortical_Synap_Neur_Matur_NeuronCount: CCTE's Synaptogenesis and Neurite Maturation Assay in rat cortical cells for Neuron Count, Mundy Lab (AID 2284242; active = hit-call score of the fitted dose curve at least 0.9, where 1 is the maximum). The method in brief:
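Measured at DIV 12: fluorescently labelled neurons (Hoechst nuclei, MAP2) in rat primary cortical cultures, counted by high-content imaging. AraC suppressed glia from DIV 5; DMSO served as negative control.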

Test [6] can be described thus: TAMU_HCS_1.5hr_SingleDonor1434_Cytotoxicity: Cytotoxicity Assessment using High-content Screening (HCS) Fluorescent Imaging for the Texas A&M University (TAMU) 1.5-hr Human Induced Pluripotent Stem Cell (iPSC)-derived Cardiotoxicity Assay (AID 2284234; active = hit-call score of the fitted dose curve at least 0.9, where 1 is the maximum). The method in brief:
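Nuclear counts from Hoechst 33342 imaging define cytotoxicity here, with EC10 (10% cell-count loss relative to DMSO) as point of departure. iPSC cardiomyocytes received 0.2-100 uM test chemical in 0.5% DMSO for 1.5 h at 37 C.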

Read-out in test [7]: Interleukin 6 (IL6), IL6 (gene 3569)
As to the kind of experiment: BSK_BT_xIL6: BioMAP Diversity Plus: BT Assay for Interleukin 6 (IL6) Biomarker Activity (AID 2284228). The conditions noted are these: primary human B cells with PBMC. The method in brief:
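Human B cell/PBMC co-culture; secreted IL-6 quantified by Luminex xMAP 24 h after chemical dosing, fitted relative to DMSO. Parallel PBMC viability by Alamar Blue after 1 h pretreatment, 20 ng/mL SEB and TSST-1, 90 h incubation.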

Read-out in test [8]: Interleukin 17A (IL17A), IL17A (gene 3605)
As to the kind of experiment: BSK_BT_xIL17A: BioMAP Diversity Plus: BT Assay for Interleukin 17A (IL17A) Biomarker Activity (AID 2284229). The following applies: primary human B cells with PBMC. The method in brief:
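Co-culture of human B cells and PBMC, dosed for 24 h in 96-well format. Secreted IL-17A measured with Luminex xMAP; gain-direction fitting against DMSO as baseline.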

Read-out in test [9]: Tumor necrosis factor (Homo sapiens) (UniProt P01375)
As to the kind of experiment: BSK_BT_xTNFa: BioMAP Diversity Plus: BT Assay for Tumor necrosis factor alpha (TNF-alpha) Biomarker Activity (AID 2284230). The following applies: primary human B cells with PBMC. The method, boiled down:
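Human primary co-culture of B cells and peripheral blood mononuclear cells; TNF-alpha in supernatant, 24 h post-dose, Luminex multiplex; DMSO = baseline.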

Read-out in test [10]: Vascular cell adhesion molecule 1 (VCAM1), VCAM1 (gene 7412)
As to the kind of experiment: BSK_MyoF_VCAM1: BioMAP Diversity Plus: MyoF Assay for Vascular cell adhesion molecule 1 (VCAM1) Biomarker Activity (AID 2284231). The following applies: primary human lung fibroblasts. The method in brief:
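Primary human lung fibroblasts (BioMAP MyoF system) dosed with chemical, VCAM-1 measured by ELISA 24 hours later. Fitted in the positive direction against DMSO; parallel SRB staining assessed cytotoxicity.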

Read-out in test [11]: Collagen I, COL1A1 (gene 1277)
As to the kind of experiment: BSK_MyoF_CollagenI: BioMAP Diversity Plus: MyoF Assay for Collagen I Biomarker Activity (AID 2284238). The following applies: primary human lung fibroblasts. The method in brief:
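Primary human lung fibroblasts (MyoF system) treated 24 h; Collagen I quantified by ELISA and fitted in positive direction against DMSO. Parallel SRB total-protein staining assessed overt cytotoxicity.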

Read-out in test [12]: Collagen III, COL3A1 (gene 1281)
As to the kind of experiment: BSK_MyoF_CollagenIII: BioMAP Diversity Plus: MyoF Assay for Collagen III Biomarker Activity (AID 2284239). The conditions noted are these: primary human lung fibroblasts. The method, boiled down:
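Primary human lung fibroblasts (BioMAP MyoF system) exposed 24 h. Collagen III measured by ELISA; positive-direction fit relative to DMSO.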

Read-out in test [13]: Interleukin 17F (IL17F), IL17F (gene 112744)
As to the kind of experiment: BSK_BT_xIL17F: BioMAP Diversity Plus: BT Assay for Interleukin 17F (IL17F) Biomarker Activity (AID 2284243). The following applies: primary human B cells with PBMC. The method, boiled down: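 Human PBMC co-cultured with B cells, compound exposure 24 h; secreted IL-17F quantified by Luminex xMAP, referenced to DMSO control. PBMC viability measured in parallel by Alamar Blue reduction.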

Read-out in test [14]: Actin alpha 1 (ACTA1), ACTA1 (gene 58)
Put plainly: BSK_MyoF_ACTA1: BioMAP Diversity Plus: MyoF Assay for Actin alpha 1 (ACTA1) Biomarker Activity (AID 2284244). The conditions noted are these: primary human lung fibroblasts. The method, boiled down:
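MyoF fibroblast system (human lung); a-SMA quantified via ELISA at 24 h; DMSO-normalised, gain-of-signal endpoint.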

Read-out in test [15]: Interleukin 2 (IL2), IL2 (gene 3558)
Put plainly: BSK_BT_xIL2: BioMAP Diversity Plus: BT Assay for Interleukin 2 (IL2) Biomarker Activity (AID 2284245). The conditions noted are these: primary human B cells with PBMC. The method, boiled down: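 Co-cultures of primary human B cells and PBMC are treated with chemical and sampled at 24 h. IL-2 secretion is quantified by Luminex xMAP, with DMSO-treated wells as baseline.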

Read-out in test [16]: Basic fibroblast growth factor (bFGF), FGF2 (gene 2247)
As to the kind of experiment: BSK_MyoF_bFGF: BioMAP Diversity Plus: MyoF Assay for Basic fibroblast growth factor (bFGF) Biomarker Activity (AID 2284246). The following applies: primary human lung fibroblasts. The method in brief: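 Fibroblasts from human lung, 24 h dosing. bFGF by ELISA; gain of signal over DMSO.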

Read-out in test [17]: Collagen IV, COL4A1 (gene 1282)
Put plainly: BSK_MyoF_CollagenIV: BioMAP Diversity Plus: MyoF Assay for Collagen IV Biomarker Activity (AID 2284247). The following applies: primary human lung fibroblasts. The method, boiled down: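 Lung fibroblasts (human primary) treated with chemicals were assayed after 24 h for Collagen IV using an ELISA, with DMSO serving as negative control and baseline for a positive-direction fit.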

Read-out in test [18]: Monokine induced gamma interferon (MIG), CXCL9 (gene 4283)
Put plainly: BSK_KF3CT_MIG: BioMAP Diversity Plus: KF3CT Assay for Monokine induced gamma interferon (MIG) Biomarker Activity (AID 2284248). The following applies: primary human keratinocytes with fibroblasts. The method, boiled down:
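Human keratinocyte–foreskin fibroblast co-culture; MIG measured by ELISA 24 h after chemical dosing, fitted upward versus DMSO. Cytotoxicity was assessed in parallel cultures by SRB total-protein staining read at 560 nm.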

Read-out in test [19]: Vascular cell adhesion molecule 1 (VCAM1), VCAM1 (gene 7412)
Put plainly: BSK_BF4T_VCAM1: BioMAP Diversity Plus: BF4T Assay for Vascular cell adhesion molecule 1 (VCAM1) Biomarker Activity (AID 2284249). The following applies: primary human bronchial epithelial cells with fibroblasts. The method, boiled down:
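Cell-surface VCAM-1 quantified by ELISA after 24 h chemical exposure of human bronchial epithelial/dermal fibroblast co-cultures, with SRB staining in parallel wells for cytotoxicity; DMSO baseline, positive-direction fitting.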

Read-out in test [20]: Collagen I, COL1A1 (gene 1277)
As to the kind of experiment: BSK_hDFCGF_CollagenI: BioMAP Diversity Plus: hDFCGF Assay for Collagen I Biomarker Activity (AID 2284250). The conditions noted are these: primary human foreskin fibroblasts. The method in brief: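 Readout: Collagen I by ELISA after 24 h compound treatment of primary human foreskin fibroblasts. Endpoint analysed for increases relative to DMSO; total protein by SRB in parallel wells flagged cytotoxicity.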

Molecules are shown by their SMILES. “And” between values parts separate entries of the source, which are not always exact repeats. Equal entries are not always repeated. Inconclusive results are not listed. A structure can be active in one record and inactive in another. The source made the active and inactive calls. Rule for the calls, unless noted: active = hit-call score of the fitted dose curve at least 0.9, where 1 is the maximum; inactive = score below 0.9.

Tumor necrosis factor (Homo sapiens), sequence (P01375 whole entry, looked up): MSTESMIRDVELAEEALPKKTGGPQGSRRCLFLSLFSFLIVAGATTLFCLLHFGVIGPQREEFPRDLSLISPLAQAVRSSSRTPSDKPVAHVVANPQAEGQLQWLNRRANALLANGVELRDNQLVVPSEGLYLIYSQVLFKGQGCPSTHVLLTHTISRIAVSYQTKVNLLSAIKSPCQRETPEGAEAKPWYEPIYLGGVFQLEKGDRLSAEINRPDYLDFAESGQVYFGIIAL

For `NC(=O)NO`, the result in [1], in [2], in test [3], in test [4] and in test [5] was inactive.
With `O=C1CCC(N2C(=O)c3ccccc3C2=O)C(=O)N1` (stereo not drawn), the call in test [2], in test [3], in test [4] and in [5] was inactive.
For `CCCCCCc1ccc(O)cc1O`, the AC50 (as a rule, the concentration giving half of the maximal activity seen) in test [6] was 50 µM (active). Further, the result in [1] was inactive.
`CC[C@H]1OC(=O)[C@H](C)[C@@H](O[C@H]2C[C@@](C)(OC)[C@@H](O)[C@H](C)O2)[C@H](C)[C@@H](O[C@@H]2O[C@H](C)C[C@H](N(C)C)[C@H]2O)[C@](C)(O)C[C@@H](C)C(=O)[C@H](C)[C@@H](O)[C@]1(C)O`: the compound was classed as inactive in test [2], in test [3], in [4] and in [5].
Turning to `Cn1c(=O)c2c(ncn2C)n(C)c1=O`, the compound was classed as inactive in test [2], in [3], in test [4] and in [5].
As to `Cn1cnc([N+](=O)[O-])c1Sc1ncnc2nc[nH]c12`, the AC50 was 8.87 µM (active) and 12.6 µM (active) in test [7]; 12.6 µM (active) and 10.3 µM (active) in test [8]; 12.6 µM (active) in test [9]; 0.254 µM (active) in [14]; 9.43 µM (active) and 12.6 µM (active) in test [15]; 12.6 µM (active) in [19]. The outcome in [10], in test [11], in [12], in test [13], in test [14] and in test [16] was inactive. Further, the outcome in test [17], in test [18], in test [19] and in test [20] was inactive.
Take `O=P(OC(CCl)CCl)(OC(CCl)CCl)OC(CCl)CCl`: the AC50 in test [2] is 20.8 µM (active). Also, the call in test [3] and in [5] was inactive.
